# About 7,900 targets were measured; listed, in parts, are those with a hit and a random draw of the rest. About 0.6% of all pairs of compound and target were hits. Unmarked numbers belong to inactive results.
# Tests used:
# Experiment in all cases: log2 fold change, soluble protein after heating vs DMSO (PISA); higher = thermal stabilisation; K562 cells, 10 uM, 30 min; active = over 0.2 and 3.5 SD of the protein, either way, in both replicates (recomputed)
# erlotinib = compound: C#Cc1cccc(Nc2ncnc3cc(OCCOC)c(OCCOC)cc23)c1 [erlotinib]
# Method in brief: (§1)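 K562 cells at 2×10^6 cells/mL were treated with 10 μM compound for 30 min. Aliquots were heated for 3 min across 48°C-58°C, pooled, and extracted in PBS with 0.5% NP-40 at 4°C; soluble protein was the supernatant after 21,000xg for 90 min. Soluble protein was quantified by TMTpro 16plex LC-MS/MS with channel sums equalised, and reported as log2 fold change in thermal stability against DMSO controls, with values from duplicates.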
# [1] = compound: C/C(=N\NC(=O)C1=CC(=CC=C1)S(=O)(=O)N2CCOCC2)/C3=C(C=CC(=C3)Cl)O
# Method in brief: as §1
# [2] = compound: C1=CC(=C(C=C1Cl)C2=NC3=NC=CN=C3C(=N2)NC4=CC=NC=C4)F
# Method in brief: as §1
# [3] = compound: C1=CC(=CC=C1C2=NC3=C(N2)C=C(C=C3)C(=O)N)OC4=CC=C(C=C4)Cl
# Method in brief: as §1
# [4] = compound: C1=CC2=C(C=CC(=C2)/C=C\3/C(=O)NC(=NCC4=CC=CS4)S3)N=C1
# Method in brief: as §1
# [5] = compound: C1=CC2=NC=CN=C2C=C1/C=C/3\C(=O)NC(=O)S3
# Method in brief: as §1
# [6] = compound: C1=CC=C(C=C1)C2=NC(=C(N2)C3=CC=NC=C3)C4=CC(=C(C=C4)Cl)O
# Method in brief: as §1
# [7] = compound: C1=CC=C2C(=C1)C3=NNC4=CC=CC(=C43)C2=O
# Method in brief: as §1
# [8] = compound: C1CCN(C1)C(=O)NC2=CC=CC(=C2)NC3=NC=C(C(=N3)NCCC4=CN=CN4)Br
# Method in brief: as §1
# [9] = compound: C1CN(CCC1(CC2=CC=C(C=C2)Cl)N)C3=NC=NC4=C3C=CN4
# Method in brief: as §1
# IRAK-1-4 Inhibitor I = compound: C1COCCN1CCN2C3=CC=CC=C3N=C2NC(=O)C4=CC(=CC=C4)[N+](=O)[O-] [IRAK-1-4 Inhibitor I]
# Method in brief: as §1
# ibrutinib = compound: C=CC(=O)N1CCC[C@@H](n2nc(-c3ccc(Oc4ccccc4)cc3)c3c(N)ncnc32)C1 [ibrutinib]
# Method in brief: as §1
# [10] = compound: CC(=O)c1cnc2ccc(-c3cc(Cl)c(O)c(Cl)c3)nc2c1N[C@H]1CC[C@H](CN(C)C)CC1
# Method in brief: as §1
# ralimetinib = compound: CC(C)(C)Cn1c(N)nc2ccc(-c3[nH]c(C(C)(C)C)nc3-c3ccc(F)cc3)nc21 [ralimetinib]
# Method in brief: as §1
# [11] = compound: CC(C)(O)CC(=O)NCCn1ccc2ncnc(Nc3ccc(Oc4cccc(C(F)(F)F)c4)c(Cl)c3)c21
# Method in brief: as §1
# [12] = compound: CC(C)C1=C2N=C(C=C(N2N=C1)NCC3=CC=CC=C3)NCCCCCCN
# Method in brief: as §1
# [13] = compound: CC(C)C[C@@H](C=O)NC(=O)[C@H](CC(C)C)NC(=O)[C@H](CC(C)C)NC(=O)OCc1ccccc1
# Method in brief: as §1
# pinometostat = compound: CC(C)N(C[C@H]1O[C@@H](n2cnc3c(N)ncnc32)[C@H](O)[C@@H]1O)[C@H]1C[C@@H](CCc2nc3cc(C(C)(C)C)ccc3[nH]2)C1 [pinometostat]
# Method in brief: as §1
# [14] = compound: CC1=C(C(CC(=O)N1)C2=CC=C(C=C2)C(F)(F)F)C(=O)NC3=C(C=C4C(=C3)C=NN4)F
# Method in brief: as §1
# [15] = compound: CC1=C(C2=C(C=C1)C(=O)C3=CC=CC=C3N2CCCN)C
# Method in brief: as §1
# Chain of UniProt Q86Y07 (Q86Y07 whole entry, looked up): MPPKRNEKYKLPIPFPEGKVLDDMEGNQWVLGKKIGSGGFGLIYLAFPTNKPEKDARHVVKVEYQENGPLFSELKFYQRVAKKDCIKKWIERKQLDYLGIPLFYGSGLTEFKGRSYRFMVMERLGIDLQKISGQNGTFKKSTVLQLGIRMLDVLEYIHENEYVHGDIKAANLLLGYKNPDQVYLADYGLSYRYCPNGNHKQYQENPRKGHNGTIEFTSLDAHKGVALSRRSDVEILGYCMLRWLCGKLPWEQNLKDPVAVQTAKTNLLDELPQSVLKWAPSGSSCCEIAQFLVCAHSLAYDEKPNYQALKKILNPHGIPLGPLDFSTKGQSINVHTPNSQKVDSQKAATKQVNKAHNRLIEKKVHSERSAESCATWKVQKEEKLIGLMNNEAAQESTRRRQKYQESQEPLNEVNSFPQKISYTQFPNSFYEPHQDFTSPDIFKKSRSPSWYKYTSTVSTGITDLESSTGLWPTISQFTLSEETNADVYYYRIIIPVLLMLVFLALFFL
# Chain of UniProt P07951 (P07951 whole entry, looked up): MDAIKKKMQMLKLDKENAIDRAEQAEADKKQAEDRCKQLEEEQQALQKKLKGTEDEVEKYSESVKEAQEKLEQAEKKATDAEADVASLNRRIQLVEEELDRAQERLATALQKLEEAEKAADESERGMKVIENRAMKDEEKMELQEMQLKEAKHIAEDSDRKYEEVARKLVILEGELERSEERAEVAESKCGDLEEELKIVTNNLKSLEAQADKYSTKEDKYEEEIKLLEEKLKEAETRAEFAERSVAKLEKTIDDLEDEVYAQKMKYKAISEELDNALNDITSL
# Chain of UniProt Q9UBK9 (Q9UBK9 whole entry, looked up): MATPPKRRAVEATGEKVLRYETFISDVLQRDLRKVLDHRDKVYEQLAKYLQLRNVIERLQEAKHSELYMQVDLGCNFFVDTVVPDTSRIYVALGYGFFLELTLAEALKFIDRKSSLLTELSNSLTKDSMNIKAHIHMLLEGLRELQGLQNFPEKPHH
# Chain of UniProt Q9Y4E6 (Q9Y4E6 whole entry, looked up): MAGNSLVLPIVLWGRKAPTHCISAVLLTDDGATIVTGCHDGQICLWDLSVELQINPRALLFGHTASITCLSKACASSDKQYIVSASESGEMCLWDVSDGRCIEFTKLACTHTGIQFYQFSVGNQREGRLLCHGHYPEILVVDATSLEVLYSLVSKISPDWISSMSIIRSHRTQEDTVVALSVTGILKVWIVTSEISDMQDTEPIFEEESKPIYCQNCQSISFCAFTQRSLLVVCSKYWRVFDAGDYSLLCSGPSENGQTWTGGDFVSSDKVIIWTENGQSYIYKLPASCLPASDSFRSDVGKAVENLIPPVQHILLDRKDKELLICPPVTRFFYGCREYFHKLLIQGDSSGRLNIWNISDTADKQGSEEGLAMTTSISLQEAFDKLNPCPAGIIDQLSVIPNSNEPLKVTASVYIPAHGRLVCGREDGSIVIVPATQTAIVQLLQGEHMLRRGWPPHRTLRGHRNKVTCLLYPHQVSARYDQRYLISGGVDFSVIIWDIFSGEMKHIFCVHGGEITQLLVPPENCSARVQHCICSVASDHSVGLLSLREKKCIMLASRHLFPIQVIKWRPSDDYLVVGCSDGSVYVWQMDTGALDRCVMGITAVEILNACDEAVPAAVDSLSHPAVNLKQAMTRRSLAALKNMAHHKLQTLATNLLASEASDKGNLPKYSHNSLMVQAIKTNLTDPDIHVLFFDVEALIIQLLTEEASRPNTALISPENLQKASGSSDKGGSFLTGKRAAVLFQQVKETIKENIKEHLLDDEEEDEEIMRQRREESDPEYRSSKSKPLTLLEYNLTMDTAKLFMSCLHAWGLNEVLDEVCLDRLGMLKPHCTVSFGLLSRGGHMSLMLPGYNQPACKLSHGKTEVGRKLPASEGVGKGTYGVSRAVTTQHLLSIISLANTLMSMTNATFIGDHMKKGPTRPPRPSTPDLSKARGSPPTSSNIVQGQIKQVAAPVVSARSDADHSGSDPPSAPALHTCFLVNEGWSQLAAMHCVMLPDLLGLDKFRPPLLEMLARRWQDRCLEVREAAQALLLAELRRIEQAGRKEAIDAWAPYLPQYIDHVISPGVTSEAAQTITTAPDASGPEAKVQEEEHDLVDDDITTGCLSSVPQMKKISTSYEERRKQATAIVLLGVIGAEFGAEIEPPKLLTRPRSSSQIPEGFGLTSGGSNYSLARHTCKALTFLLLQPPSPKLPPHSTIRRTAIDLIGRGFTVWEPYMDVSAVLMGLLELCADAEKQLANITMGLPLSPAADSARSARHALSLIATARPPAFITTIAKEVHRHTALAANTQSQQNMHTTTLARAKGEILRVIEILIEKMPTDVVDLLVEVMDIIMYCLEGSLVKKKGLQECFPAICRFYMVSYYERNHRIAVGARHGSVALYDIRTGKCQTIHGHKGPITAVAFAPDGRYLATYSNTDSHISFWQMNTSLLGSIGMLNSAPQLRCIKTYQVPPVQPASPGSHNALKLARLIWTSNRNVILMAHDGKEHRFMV
# Chain of UniProt Q9H270 (Q9H270 whole entry, looked up): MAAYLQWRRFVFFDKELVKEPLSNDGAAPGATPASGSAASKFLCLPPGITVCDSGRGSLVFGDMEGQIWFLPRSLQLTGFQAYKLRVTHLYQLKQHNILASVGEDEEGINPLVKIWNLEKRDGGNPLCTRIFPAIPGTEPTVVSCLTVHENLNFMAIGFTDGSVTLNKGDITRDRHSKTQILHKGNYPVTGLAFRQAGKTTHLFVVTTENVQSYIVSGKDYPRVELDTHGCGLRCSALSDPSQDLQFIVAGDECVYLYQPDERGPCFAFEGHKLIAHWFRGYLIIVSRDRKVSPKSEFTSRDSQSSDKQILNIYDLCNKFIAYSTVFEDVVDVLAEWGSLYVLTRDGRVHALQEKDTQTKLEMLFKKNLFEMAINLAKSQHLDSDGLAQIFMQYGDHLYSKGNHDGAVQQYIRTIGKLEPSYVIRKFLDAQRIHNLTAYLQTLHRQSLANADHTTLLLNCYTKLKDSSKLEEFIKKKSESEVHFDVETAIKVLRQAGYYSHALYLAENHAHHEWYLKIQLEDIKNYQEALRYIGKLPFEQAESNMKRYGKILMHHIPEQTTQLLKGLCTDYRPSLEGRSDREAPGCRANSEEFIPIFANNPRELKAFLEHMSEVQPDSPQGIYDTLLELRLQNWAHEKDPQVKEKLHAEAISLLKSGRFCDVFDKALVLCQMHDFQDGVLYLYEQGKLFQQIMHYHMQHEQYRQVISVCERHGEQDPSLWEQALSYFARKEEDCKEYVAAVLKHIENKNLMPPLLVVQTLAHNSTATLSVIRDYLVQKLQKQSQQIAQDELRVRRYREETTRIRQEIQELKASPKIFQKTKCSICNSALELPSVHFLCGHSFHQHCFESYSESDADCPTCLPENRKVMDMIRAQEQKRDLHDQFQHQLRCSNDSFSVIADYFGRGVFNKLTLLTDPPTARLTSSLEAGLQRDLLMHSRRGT
# Chain of UniProt O94967 (O94967 whole entry, looked up): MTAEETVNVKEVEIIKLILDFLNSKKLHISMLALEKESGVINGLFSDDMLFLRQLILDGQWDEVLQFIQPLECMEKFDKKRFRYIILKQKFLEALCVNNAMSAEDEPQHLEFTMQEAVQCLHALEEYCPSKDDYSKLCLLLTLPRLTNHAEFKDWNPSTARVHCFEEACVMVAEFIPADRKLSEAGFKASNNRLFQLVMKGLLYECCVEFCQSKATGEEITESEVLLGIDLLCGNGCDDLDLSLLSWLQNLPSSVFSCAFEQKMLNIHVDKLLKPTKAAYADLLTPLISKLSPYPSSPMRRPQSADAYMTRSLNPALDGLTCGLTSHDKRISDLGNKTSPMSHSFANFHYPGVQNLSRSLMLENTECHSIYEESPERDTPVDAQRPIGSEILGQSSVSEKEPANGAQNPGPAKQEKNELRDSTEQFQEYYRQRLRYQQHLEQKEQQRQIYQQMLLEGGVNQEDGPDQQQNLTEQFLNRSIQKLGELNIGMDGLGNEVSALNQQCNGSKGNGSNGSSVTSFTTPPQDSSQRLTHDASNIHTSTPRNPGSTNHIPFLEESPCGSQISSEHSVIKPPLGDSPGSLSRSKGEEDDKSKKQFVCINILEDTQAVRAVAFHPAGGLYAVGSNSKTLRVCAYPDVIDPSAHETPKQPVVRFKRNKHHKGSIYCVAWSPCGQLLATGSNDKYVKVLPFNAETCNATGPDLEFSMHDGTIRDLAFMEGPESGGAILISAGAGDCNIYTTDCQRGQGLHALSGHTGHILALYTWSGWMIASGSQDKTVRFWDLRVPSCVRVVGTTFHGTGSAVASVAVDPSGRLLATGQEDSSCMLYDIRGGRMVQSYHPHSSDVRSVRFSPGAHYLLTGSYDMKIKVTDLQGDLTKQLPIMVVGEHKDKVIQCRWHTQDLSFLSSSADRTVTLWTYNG
# Chain of UniProt Q15642 (Q15642 whole entry, looked up): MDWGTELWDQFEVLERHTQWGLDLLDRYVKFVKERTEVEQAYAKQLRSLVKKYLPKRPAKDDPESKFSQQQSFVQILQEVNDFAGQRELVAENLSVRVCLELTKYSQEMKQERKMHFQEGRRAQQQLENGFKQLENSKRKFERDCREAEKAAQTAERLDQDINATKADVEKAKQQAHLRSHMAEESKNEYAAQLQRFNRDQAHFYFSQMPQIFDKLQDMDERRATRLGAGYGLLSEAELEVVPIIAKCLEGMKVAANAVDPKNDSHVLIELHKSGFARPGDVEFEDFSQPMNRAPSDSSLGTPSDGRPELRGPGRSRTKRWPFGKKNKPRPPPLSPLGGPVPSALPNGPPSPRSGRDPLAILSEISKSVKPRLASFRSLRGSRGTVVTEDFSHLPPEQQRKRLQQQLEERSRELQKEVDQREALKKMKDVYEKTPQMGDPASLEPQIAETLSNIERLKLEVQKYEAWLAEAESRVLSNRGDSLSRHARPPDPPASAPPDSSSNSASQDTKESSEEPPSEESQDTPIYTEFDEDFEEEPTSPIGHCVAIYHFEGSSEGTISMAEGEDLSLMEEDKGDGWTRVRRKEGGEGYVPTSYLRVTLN
Target,log2 fold change (erlotinib),log2 fold change [1],log2 fold change [2],log2 fold change [3],log2 fold change [4],log2 fold change [5],log2 fold change [6],log2 fold change [7],log2 fold change [8],log2 fold change [9],log2 fold change (IRAK-1-4 Inhibitor I),log2 fold change (ibrutinib),log2 fold change [10],log2 fold change (ralimetinib),log2 fold change [11],log2 fold change [12],log2 fold change [13],log2 fold change (pinometostat),log2 fold change [14],log2 fold change [15]
VPS11 (UniProt Q9H270),-0.041,0.099,0.015,0.005,0.058,0.068,0.03,-0.011,0.002,0.027,0.115,-0.038,-0.032,0.038,-0.069,-0.375 (active),0.062,0.011,0.016,0.031
TPM2 (UniProt P07951),-0.05,0.009,0.417,0.021,-0.146,0.025,0.102,0.02,-0.069,0.101,0.013,-0.018,0.027,0.059,-0.053,0.037,-0.163,-0.1,0.079,-0.103
WDR47 (UniProt O94967),0.038,0.065,-0.014,-0.002,-0.002,0.06,0.047,0,0.013,0.006,-0.089,0.055,0.028,-0.005,-0.03,0.028,-0.048,-0.017,0.024,0.015
WASHC5 (UniProt Q12768),0.019,0.084,-0.061,-0.004,0.088,-0.058,0.04,0.018,0.002,0.002,-0.042,0.007,-0.024,0.072,-0.116,-0.277 (active),0.003,0.067,-0.049,-0.014
VRK2 (UniProt Q86Y07),0.004,0.014,-0.021,-0.026,-0.065,0.011,-0.02,0.118,0.013,0.072,0.004,0.003,0.32 (active),0.21,-0.088,0.027,0.074,0.075,-0.03,0.109
TRIP10 (UniProt Q15642),0.052,0.015,0.203,0.022,0.013,-0.025,0.044,0.011,0.013,-0.026,0.007,0.002,0.009,0.001,0,-0.022,0.007,-0.007,-0.009,-0.02
UXT isoform 2 (UniProt Q9UBK9),0.925 (active),-0.263,0.078,0.113,0.061,-0.044,-0.053,0.012,-0.036,-0.086,0.103,-0.033,-0.019,-0.031,-0.005,0.316,0.082,-0.141,-0.016,0.194
WDR7 (UniProt Q9Y4E6),0.06,0.074,0.065,-0.049,0.092,-0.001,0.099,0.028,-0.009,-0.02,-0.112,-0.027,-0.078,0.067,-0.141,-0.429 (active),0.1,0.062,0.029,0.122

# Source: the supplement of paper PMC10849652
